rCAG binder – molecules binding r(CAG) RNA repeats; AID 651821; r(CAG) RNA repeat, TO-PRO-1 dye displacement fluorescence; inhibition, % at 3 µM; 370,000 tested, 1.3% active;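 active = inhibition above the plate cutoff, the mean of all test compounds on that plate plus 3 SD, cut at about 35% in these data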;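 also: higher means more dye released from RNA so lower well fluorescence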
ADAM17 inh – inhibitors of human ADAM17. P78536. recombinant ADAM17, EDANS/DABCYL FRET peptide cleavage. inhibition, % at 6.95 µM. 370,000 tested, 0.83% active. AID 720648;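 active = inhibition above the mean of compounds lying between control limits plus 3 SD, set per campaign, cut at about 8.5% in these data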
Target sequence (P78536 215-824 limits assumed): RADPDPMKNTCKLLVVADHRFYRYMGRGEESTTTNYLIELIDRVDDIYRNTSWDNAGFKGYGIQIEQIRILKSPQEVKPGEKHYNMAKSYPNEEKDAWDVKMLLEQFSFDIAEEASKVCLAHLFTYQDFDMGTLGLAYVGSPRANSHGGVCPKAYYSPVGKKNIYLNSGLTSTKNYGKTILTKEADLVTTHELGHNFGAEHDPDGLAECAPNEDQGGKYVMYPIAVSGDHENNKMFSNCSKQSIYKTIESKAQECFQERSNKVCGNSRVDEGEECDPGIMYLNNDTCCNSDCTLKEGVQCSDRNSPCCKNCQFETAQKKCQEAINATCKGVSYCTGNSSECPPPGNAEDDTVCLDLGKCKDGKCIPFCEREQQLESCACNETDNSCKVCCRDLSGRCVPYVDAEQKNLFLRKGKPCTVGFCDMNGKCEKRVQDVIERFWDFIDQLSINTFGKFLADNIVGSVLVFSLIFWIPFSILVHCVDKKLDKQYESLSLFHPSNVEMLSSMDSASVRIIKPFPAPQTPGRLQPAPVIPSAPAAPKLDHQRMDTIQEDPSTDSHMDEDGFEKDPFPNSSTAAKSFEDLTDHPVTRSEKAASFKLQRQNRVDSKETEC
ADAM10 inh – ADAM10 inhibition, QFRET primary screen; O14672; recombinant ADAM10, EDANS/DABCYL FRET peptide cleavage, 3 h; inhibition, % at 7 µM; 370,000 tested, 0.62% active;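 active = inhibition above a per-campaign cutoff equal to the mean of compounds falling between control-based bounds plus 3 SD, cut at about 20% in these data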
DSG3 Ab inh – inhibitors of pemphigus antibody binding to human desmoglein-3; binding (percent of control), % at 10 µM; 310,000 tested, 0.48% active; P32926; DSG3-coupled beads, scFv-anti-DSG3-GFP binding, flow cytometry; stronger effect = lower value; AID 588358;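 active = binding more than 3 SD below its plate's average and above zero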;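 also: hits lower antibody fragment binding to DSG3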
KLK7 zymogen act – proKLK7 (human) activation, primary screen; purified proKLK7, EDANS-DABCYL substrate fluorescence; 100% is mature enzyme control, 0% vehicle; activation, % at 7 µM; 370,000 tested, 0.9% active;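 active = activation above the mean of all tested compounds plus 3 SD, computed per campaign excluding outliers beyond control limits, cut at about 13% in these data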
MPTP inh – inhibitors of mitochondrial permeability transition pore | isolated mouse mitochondria, Ca2+ swelling absorbance, 30 min | inhibition, % at 10 µM | 360,000 tested, 1.4% active;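 active = inhibition of 50% or more, scaled per plate between neutral and stimulator controls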
A number is an active result; – = inactive; ? = inconclusive; · = no result given. This is a sample that favours compounds with a hit; in the whole collection about 4.7% have one here.

SMILES	rCAG binder	ADAM17 inh	ADAM10 inh	DSG3 Ab inh	KLK7 zymogen act	MPTP inh
CCOC(=O)[C@H]1[C@H]2COc3ccc(Cl)cc3[C@@H]2N2C(=O)CN(CC3CCCO3)C(=O)[C@@]12C (stereo partly drawn)	–	–	–	–	–	–
CCc1nnc(NS(=O)(=O)c2ccc(NC(=O)OC)cc2)s1	–	–	–	–	–	–
COc1ccccc1/C=N/NC(=O)c1ccc(CN2C(=O)c3cccc4cccc2c34)cc1	–	–	–	65	–	–
COc1cc(C(=O)Nc2nc(-c3cccs3)cs2)cc(OC)c1OC	–	–	–	–	–	–
CSCCC(NC(=O)c1ccccc1Cl)C(=O)NCC(c1ccc(F)cc1)N1CCOCC1 (stereo not drawn)	–	–	–	–	–	–
CN(C)CCNc1ncnc2c1ncn2[C@H]1CN(Cc2ccco2)C[C@@H](CO)O1	·	·	·	·	·	–
CC1=NCC(C)c2ccccc21 (stereo not drawn)	–	–	–	–	–	–
O=C(NNC(=O)c1cc([N+](=O)[O-])ccc1Cl)c1cccnc1	–	–	–	–	–	–
N#Cc1ccccc1NC(=O)c1ccc2c(Cl)c3c(nc2c1)CCCC3	–	–	–	93	–	–
Cc1c(C(=O)Nc2ccc(OCc3ccccc3)cc2)cccc1[N+](=O)[O-]	–	–	–	39.3	–	–
O=C(O)Cc1sc(N/N=C\c2ccccc2)nc1-c1ccccc1	44.1	–	–	–	–	–
Cc1cc(C)cc(OCCNC(=O)c2cc(S(=O)(=O)N3CCOCC3)ccc2F)c1	–	–	–	57.7	–	–
O=C(NCCc1ccccc1)/C(=C\c1ccccc1)NC(=O)c1ccco1	–	–	–	–	–	–
C=CC[C@@H](CC(=O)N[C@H](CO)Cc1ccccc1)C(=O)N[C@H](COC(=O)[C@H](CC=C)CC(=O)OC(C)(C)C)Cc1c[nH]c2ccccc12	–	16.6	28.7	–	–	–
Cc1onc(-c2c(F)cccc2Cl)c1C(=O)c1ccc(F)cc1	–	–	–	64	–	–
CCC(C)(C)NC(=O)C(c1ccncc1)N(C(=O)Cn1nnc2ccccc21)c1cc2c(cc1C(C)=O)OCO2 (stereo not drawn)	–	–	–	84	–	–
CCn1c(C(=O)O)c(CC(=O)Nc2cccc(C(F)(F)F)c2)c2ccccc21	35	–	–	–	–	–
C=CCSC1=N/C(=C\c2ccc3c(c2)OCO3)C(=O)S1	–	–	–	–	–	–
COc1ccccc1Cc1c(-c2ccc(F)cc2)nc2c3ccccc3ccn12	–	–	–	·	–	·
Cc1ccc(CCNC(=O)C2CCN(S(=O)(=O)c3ccc4c(c3)CCC(=O)N4)CC2)cc1	–	–	–	77	–	–
Nc1[nH]c(C(=O)c2ccccc2)c(-c2ccc3ccccc3c2)c1C(=O)NCc1cccc2ccccc12	–	–	–	·	–	·
Cc1ccccc1NC(=S)c1ccc2ccccc2n1	–	–	–	79	–	–
C[C@H](O)[C@@H]1C(=O)N2CCc3c([nH]c4c(-c5ccccc5)cccc34)[C@@H]2C[C@@H]1N(C)C(=O)c1ccco1	–	–	–	·	–	·
Cc1ccc(C(=O)N/C(=C/c2ccc(N(C)C)cc2)C(=O)NCC2CCCO2)cc1 (stereo not drawn)	–	–	–	35.2	–	–
CCC1(C(=O)O)NC(c2cc(OC)ccc2O)C2C(=O)N(Cc3ccccc3)C(=O)C21 (stereo not drawn)	–	–	22	–	–	–
SMILES	rCAG binder	ADAM17 inh	ADAM10 inh	DSG3 Ab inh	KLK7 zymogen act	MPTP inh
COc1cc2c(cc1OC)C(=S)NC1(CCCC1)C2	–	–	–	–	–	–
CCC(C(=O)OCC(=O)Nc1cc(C)ccc1OC)c1ccccc1 (stereo not drawn)	–	–	–	–	–	–
COc1ccc(C2c3ccc4ccccc4c3Oc3ncn(CCN(C)C)c(=N)c32)cc1 (stereo not drawn)	–	–	–	–	–	–
O=C1NC(=O)C(Cc2ccccc2)(c2ccccc2)N1 (stereo not drawn)	–	–	–	–	–	–
Oc1ccc(C[C@@H]2CNC(=S)N2CCc2cc(C(F)(F)F)cc(C(F)(F)F)c2)cc1	–	–	–	–	–	–
Cc1cccn2c(=O)nc(SCC(=O)NCc3ccc(F)cc3)nc12	–	–	–	–	–	–
COc1ccc(N2CCN(C(=S)Nc3cccc(C)c3C)CC2)cc1	–	–	–	49	–	–
C/C=C(\C)C(=O)OC1CC(C)(C)C[C@H]2C3=CC[C@@H]4[C@@]5(C)CCC(O[C@@H]6O[C@@H](C(=O)O)[C@@H](O)C(O[C@@H]7OC[C@H](O)[C@@H](O)[C@@H]7O[C@@H]7OC(CO)C(O)[C@@H](O)[C@@H]7O)C6O[C@@H]6OC(CO)C(O)C(O)C6O)[C@@](C)(CO)[C@@H]5CC[C@]4(C)[C@]3(C)CC(O)[C@@]12CO (stereo partly drawn)	44.9	–	–	–	–	–
O=[N+]([O-])c1ccc(Cl)c(/C=N/NC(=S)Nc2ccccc2)c1	–	–	–	83.6	–	–
COc1ccc(Oc2coc3cc(OC(=O)N4CCOCC4)ccc3c2=O)cc1	–	–	–	–	–	–
Cc1cccc(-c2nnc(SCC(=O)Nc3cccc4ccccc34)n2Cc2ccco2)c1	–	–	–	·	–	·
O=C(/C=C/c1ccc(Cl)c([N+](=O)[O-])c1)Nc1ccc(N2CCCC2)cc1	–	–	–	–	–	–
CN(C(=O)CCOc1ccccc1)c1c(N)n(Cc2ccccc2)c(=O)[nH]c1=O	–	–	–	63	–	–
Cc1ccc(S(=O)(=O)NCC(=O)OCC(=O)c2cccs2)cc1	–	–	–	43	–	–
O=C(CNC(=O)c1ccc(Br)o1)NNC(=O)c1ccccc1F	–	–	–	·	–	–
C=CC[C@@H](CC(=O)N(CCO)Cc1ccccc1)C(=O)N[C@@H](COC(=O)[C@H](CC=C)CC(=O)OC(C)(C)C)Cc1c[nH]c2ccccc12	–	22.2	35.0	–	–	–
CCOc1ccc(NC(=O)CCC(=O)NNC(=O)COc2ccc(C)cc2)cc1	–	–	–	84	–	–
CCOc1ccc(N(CC(=O)NCc2ccc(Cl)cc2)S(=O)(=O)c2ccccc2)cc1	–	–	–	-57	–	–
O=C(CSc1nnc(-c2cccnc2)n1-c1ccc(Cl)cc1)Nc1cccc2ccccc12	–	–	–	·	–	·
CCCCCC(=O)Nc1cc(S(=O)(=O)O)cc2cc(S(=O)(=O)O)cc(O)c12	43	–	–	·	–	–
COc1ccc(Oc2cn[nH]c2-c2ccc(OCC(=O)NN)cc2O)cc1	–	–	–	?	–	–
Cc1ccc(NC(=O)COC(=O)CCC(=O)c2cccs2)c(C)c1	–	–	–	91	–	–
Cc1cc(C(=O)COC(=O)c2ccccc2O)c(C)n1CC1CCCO1 (stereo not drawn)	–	–	–	–	–	–
COC(=O)c1ccc2nc(-c3cccc(Br)c3)c(Cc3ccccc3)n2c1	–	–	–	·	–	–
CC(=O)Nc1cccc(NC(=O)CSc2ccc(C(F)(F)F)cc2[N+](=O)[O-])c1	–	–	–	84	–	–
CC1(C)CC(NS(=O)(=O)c2ccc3ccccc3c2)CC(C)(C)N1	–	–	–	33	–	–
COc1ccc(CC(=O)Nc2nnc(CC(C)C)s2)cc1S(=O)(=O)N1CCOCC1	–	–	–	–	–	–
